D3 ag = activates the human D3 dopamine receptor | P35462 | D3R DiscoveRx beta-arrestin cells, luminescence, 90 min | max activation, % | 410,000 compounds, 0.58% hits | AID 652048; in the data active = max activation above about 30%; also: 0% is about no effect
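Agonist-mode cell screen: cells plated at 1500/well and incubated overnight at 37 °C, then exposed to library compounds for 90 min at 37 °C. Detection reagent was added for 30–60 min at room temperature, and luminescence was read.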
DT40 TDP1 CPT = growth inhibition of DT40 Tdp1-/-;hTDP1 cells with camptothecin (screen for TDP1 inhibitors); chicken DT40 Tdp1-/-;hTDP1 cells + 20 nM CPT, ATP luminescence, 48 h; Potency, µM (titrated, usually from 46.2 µM), without a hit: at the top dose activity change, negative = growth inhibition, usual class: inhibitors; 420,000 compounds, 12% hits; also: potency is read from the fitted curve at half-maximal effect; % is scaled to controls: 0 for no effect and ±100 for the full control effect; nearly all actives have a fitted effect of over 55% in size
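Chicken DT40 Tdp1-/- cells stably complemented with human TDP1 were seeded at 400 cells/well in medium containing 20 nM camptothecin, exposed to pin-transferred compounds, and grown at 37 °C for at least 48 hr. Viability was read as ATP luminescence.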
TDP1 cell noCPT = qHTS for Inhibitors of human tyrosyl-DNA phosphodiesterase 1 (TDP1): qHTS in cells in absence of CPT | DT40 Tdp1-/- hTDP1 cells, no CPT, ATP luminescence, 48 h | Potency, µM (doses to about 46.2 µM), without a hit: top-dose activity change, negative = growth inhibition, most hits filed as inhibitors | 420,000 compounds, 15% hits; also: potency is read from the fitted curve at half-maximal effect; % is scaled to controls: 0 for no effect and ±100 for the full control effect; nearly all actives have a fitted effect of over 55% in size
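Stably hTDP1-transfected Tdp1-null chicken DT40 cells were treated with library compounds minus camptothecin and grown for at least 48 hr at 37 °C, after which cellular ATP was quantified by luminescence.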
D3 antag = D3 dopamine receptor (human) antagonism; P35462; D3R cells, DiscoveRx beta-arrestin luminescence, antagonist mode; stronger effect = lower value; max response, negative = inhibition, %; 360,000 compounds, 2.5% hits; in the data active = max response below about -50%; inconclusive = no clear call, values can overlap the other calls; also: % is scaled to controls: 0 for no effect and ±100 for the full control effect
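Cells expressing the human receptor were seeded at 1500 cells/well, incubated overnight at 37 degrees C in 5% CO2, then exposed to library compounds with dopamine controls for 90 minutes at 37 degrees C before luminescent detection.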
ClpP mod = qHTS Assay for Activators of ClpP | 340,000 compounds, 1.9% hits | ATP-dependent Clp protease proteolytic subunit (Bacillus subtilis (strain 168)), P80244 | purified B. subtilis ClpP, FRET peptide cleavage, 20 min | AID 651965, 2013 | Potency, µM (top dose mostly 57.5 µM), for inactives: at the highest dose activity change, negative = active; active = well fitted falling curve with a large enough effect; inconclusive = small, poorly fitted or top-dose-only effect; inactive = no such curve, though single readings can be large or run the other way; also: potency is read from the fitted curve at half-maximal effect; the source files actives as falling curves though it sought activators and does not explain the sign; nearly all actives have a fitted effect of over 65% in size
Target sequence (P80244 whole entry, looked up): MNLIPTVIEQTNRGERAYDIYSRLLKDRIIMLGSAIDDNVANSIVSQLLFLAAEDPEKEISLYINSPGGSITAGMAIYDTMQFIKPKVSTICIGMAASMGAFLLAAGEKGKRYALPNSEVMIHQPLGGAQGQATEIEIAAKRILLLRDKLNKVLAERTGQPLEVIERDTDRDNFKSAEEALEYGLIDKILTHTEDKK
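Purified B. subtilis ClpP, 10 microg/mL final in Tris/HCl pH8 with KCl, BSA, glycerol and Tween-20, cleaved an Abz/nitrotyrosine-quenched decapeptide. Fluorescence (ex 320, em 430) was read at 0 and 20 min at room temperature. Delta was normalized to 5.8 microM ADEP and DMSO/no-enzyme controls.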
IL1B secr inh = inhibitors of inflammasome signaling (IL-1 beta secretion) | 360,000 compounds, 4.7% hits | activity change, % at 57.5 µM | THP-1 LPS/ATP IL-1B secretion, AlphaLISA, 16 h; stronger effect = lower value; in the data active = activity change below about -50%; inconclusive = mostly about -30% to -49%; also: % is scaled to controls: 0 for no effect and ±100 for the full control effect
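THP-1 cells pretreated 1 hr with compounds (up to 57.5 uM final), then stimulated with LPS (250 ng/mL final) plus ATP (1.25 mM final); secreted IL-1B measured by AlphaLISA after 16 hr, decreased signal indicating inhibition.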
* = called active by the depositor; ? = inconclusive; / = no result given. Most compounds without a hit are left out; they make up all but 21% or so of the library. Unless noted, calls follow the shape of the dose curve; as a rule, active = well fitted inhibition curve with a large enough effect; inconclusive = small, poorly fitted or top-dose-only effect; inactive = flat fitted curve, though single readings scatter.

SMILES	D3 ag	DT40 TDP1 CPT	TDP1 cell noCPT	D3 antag	ClpP mod	IL1B secr inh
COc1ccc(OCC(=O)N2CCC(Cc3ccccc3)CC2)cc1	32*	7%	?	10	0%	?
O=C(Cc1c(Cl)cccc1Cl)Nc1ccncc1Cl	-3	?	?	4	1%	22
O=c1c2ccccc2nc(SCc2nnc(-c3ccccc3)o2)n1-c1ccc(F)cc1F	3	?	?	0	25µM*	23
COC(=O)c1cc2ccccn2c2c(C(=O)OC)c(C(=O)OC)cc1-2	7	-28%	?	0	3%	-15
Cc1ccc(C(=O)c2cn(Cc3ccc(F)cc3)c3nc(C)ccc3c2=O)cc1	-11	16µM*	23µM*	/	0%	/
COc1ccc(-c2c(C)nn3c(N4CCOCC4)cc(C)nc23)cc1OC	6	2%	1%	13	0%	-13
Cc1ccc(S(=O)(=O)N(C)CCCC(=O)Nc2ccc(F)cc2)cc1	-2	21µM*	-25%	2	-3%	1
O=C(CSc1nc2ccccc2[nH]1)N1CCN(S(=O)(=O)c2ccc(Cl)cc2)CC1	6	-15%	?	43	0%	0
CN(c1ccccc1)c1cc(Br)nc(Br)c1	15	6%	?	2	1%	26
Cc1ccc(-n2c(C)cc(/C=N/NC(=O)CN(c3ccc(C)cc3C)S(C)(=O)=O)c2C)cc1	-6	?	21µM*	-27	-2%	?
CC(C)=NN/C(N)=N/C(=S)Nc1ccc(C)cc1	-10	?	?	-11	2%	11
CC(C)(C)N(Cc1ccccc1)C(=O)COC(=O)C1CC1	-2	-6%	-21%	2	-1%	-13
Clc1ccc(C[n+]2cc(-c3ccccc3)n3c2CCCCC3)c(Cl)c1	-6	0.46µM*	0.26µM*	0	1%	-91*
COc1ccc(-c2csc(C(C)(O)c3cccnc3)n2)cc1 (configuration not stated)	1	16µM*	21µM*	3	-1%	-65*
CCOc1ccccc1NC(=S)NCCc1ccccc1	-1	?	?	-6	1%	1
CCN(CC)CCN(CC)c1ccc(/C=C/c2ccnc3ccccc23)cc1	/	-91%	4.5µM*	/	0%	/
CN(Cc1ccccc1)C(=O)c1cccc(NC(=O)Cc2cccc(NC(=O)C3CCN(C(=O)c4ccccc4)CC3)c2)c1	14	?	?	11	2%	-12
N#CC1=C(N)NC(=S)C(C(N)=O)C1c1ccc(Cl)cc1Cl (configuration not stated)	-10	10µM*	18µM*	?	0%	5
O=[N+]([O-])c1ccc(OCC(O)CNCCNc2nccc(C(F)(F)F)n2)cc1 (configuration not stated)	-15	-26%	?	-84*	-3%	?
O=C(NNc1ccccc1[N+](=O)[O-])Nc1cccc(Cl)c1	-2	21µM*	15µM*	-12	-1%	-9
COC(=O)c1sc(N2C(=O)c3oc4ccc(F)cc4c(=O)c3C2c2ccc(C)cc2)nc1C (configuration not stated)	/	2%	?	/	0%	/
CCOc1ccc(NC(=O)NNC(=O)c2cc3ccccc3cc2O)cc1	-8	7%	5%	-9	-4%	6
C[C@H]1NC(=O)[C@@]2(C)[C@H](c3ccccc3)[C@H]3COc4ccccc4[C@@H]3N2C1=O	17	?	?	7	0%	0
Cc1ccc(-n2ncc(C(=O)NCc3cccs3)c2C2CCN(C(=O)OC(C)(C)C)CC2)cc1	3	23µM*	?	/	-2%	/

Screening data from PubChem BioAssay.
